# Tau fibril ThT = tau fibrillization inhibition (ThT binding) | P10636 | recombinant tau K18 P301L, heparin-induced fibrillization, ThT fluorescence | Potency, µM (doses to about 57.4 µM), hits mostly inhibitors | 270,000 compounds, 2.1% hits; further: nearly all actives have a fitted effect of over 55% in size
# Target sequence (P10636 561-689 P618L limits assumed): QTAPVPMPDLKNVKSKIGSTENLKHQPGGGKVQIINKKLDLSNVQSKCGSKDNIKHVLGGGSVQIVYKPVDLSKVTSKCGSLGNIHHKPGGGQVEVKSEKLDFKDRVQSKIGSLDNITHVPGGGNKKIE
#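 Using a mix of unlabeled (15 uM) and Alexa 594-labeled (0.24 uM) tau K18 P301L, heparin-triggered fibrillization over 6 hr at 37 C was scored by ThT fluorescence.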
# Tau fibril FP = tau fibrillization inhibition (FP); P10636; Potency, µM (top dose mostly 57.7 µM), actives largely listed as inhibitors; AID 1468; K18 P301L tau heparin fibrillization, Alexa594 FP, 6 h; 280,000 compounds, 0.39% hits; further: nearly all actives have a fitted effect of over 55% in size
#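 K18 P301L tau (15 uM unlabeled/0.24 uM Alexa 594-labeled, final) + compound + heparin 20 uM final; 100 mM NaOAc pH 7; 6 hr 37 C; ThT 30 uM final added, 1 hr RT; FP ex 555/em 632 nm.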
# G9a inh = inhibitors of human histone lysine methyltransferase G9a | Q96KQ7 | G9a H3K9 monomethylation, AlphaScreen, 2 h | Potency, µM (titrated, usually from 102 µM), hits mostly inhibitors | 350,000 compounds, 8.8% hits | AID 504332; further: nearly all actives have a fitted effect of over 75% in size
# Target sequence (Q96KQ7 913-1193 limits assumed): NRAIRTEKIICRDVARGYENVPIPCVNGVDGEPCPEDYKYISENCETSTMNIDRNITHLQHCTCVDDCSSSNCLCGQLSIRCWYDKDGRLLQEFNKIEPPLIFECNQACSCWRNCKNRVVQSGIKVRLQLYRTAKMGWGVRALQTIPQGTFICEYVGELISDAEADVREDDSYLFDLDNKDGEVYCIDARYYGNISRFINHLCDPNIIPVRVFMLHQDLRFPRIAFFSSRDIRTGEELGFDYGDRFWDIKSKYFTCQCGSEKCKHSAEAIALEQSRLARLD
#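 Enzyme 20 nM + cpd, 15 min RT; add b-H3K9 pep 500 nM / SAM 20 uM; 2 h RT; anti-H3K9me1 Ab 0.5 ug/mL + SA donor / anti-rabbit acceptor beads 20 ug/mL each, 10 min; AlphaScreen read.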
# Tau fluor cs = counter-screen for tau fibril formation inhibitors. AID 1463. 280,000 compounds, 0.93% hits. Potency, µM (top dose mostly 57.7 µM). tau K18 P301L (four-repeat tau fragment) Alexa594 fluorescence, heparin fibrillization; further: nearly all actives have a fitted effect of over 55% in size
#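 Human K18 P301L tau (15 uM unlabeled plus 0.24 uM Alexa 594-labeled, final) in 100 mM sodium acetate pH 7 was mixed with compound and 20 uM heparin and incubated 6 hr at 37 C.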
# Sfp inh = inhibitors of Bacillus subtilis Sfp phosphopantetheinyl transferase. Q9F4F7. Biochemical Sfp PPTase activity, qHTS. Potency, µM, actives largely listed as inhibitors. 310,000 compounds, 3.5% hits. AID 1490;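 further: the enzyme is Sfp with the accession as filed and its product quenches rhodamine fluorescence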
#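 Step 1, compound plus 15 nM Sfp-PPTase, 15 min, room temperature. Step 2, add rhodamine-CoA (5 uM) and BHQ-2-YbbR (12.5 uM). Step 3, read 525/598 nm fluorescence at 0 and 30 min.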
# Coupling enz = inhibits coupling enzyme system, counter-screen for aldolase hits | coupling enzyme system counterscreen, AmpLite Red fluorescence | activity change, negative = inhibition, % at 58.2 µM, hits read low | 290,000 compounds, 0.67% hits; in the data active means activity change below about -30%
#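 Final compound at 57.5 uM, incubated 10 min at RT with coupling enzyme reagent (glyceraldehyde-3-phosphate), then 20 min with substrate and AmpLite Red detection. Fluorescence read at 525/598 nm; tests interference with the coupling assay, not aldolase inhibition.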
# Numbers stand for hits; n = inactive; u = inconclusive; x = not tested or not shown; [ ] = remark or other dose. Compounds with a hit are over-represented: about 11% of the library has one in this group of screens. Unless noted, the call rests on the fitted dose curve; in most records, active means well fitted curve in the direction sought with a large enough effect; inconclusive means small, poorly fitted or top-dose-only effect, or another doubt; inactive means no such curve, though single readings can be large; an effect the other way counts as inactive or inconclusive.
SMILES,Tau fibril ThT,Tau fibril FP,G9a inh,Tau fluor cs,Sfp inh,Coupling enz
CCOc1ccc(NC(=O)CSc2nnc3c(C)cc4ccccc4n23)cc1,n,n,n,n,x,x
Cc1ccc(NC(=O)Cn2cc(C(=O)c3ccco3)c3ccccc32)cc1C,u,u,n,u,x,x
COCc1nnc(NC(=O)CCc2ccccc2)s1,n,n,11µM,n,n,n
CN(C)c1ccc(C(=S)N2CCCCCC2)cc1,25µM,u,8.9µM,u,45µM,n
O=C(COC(=O)CNC(=O)c1cccc(Br)c1)Nc1nnc(-c2ccccc2)o1,x,x,n[12.7 µM],x,x,x
CC1(C)CN(c2ccccc2)N(C(=O)c2ccc(F)cc2)C1=O,n,n,n,n,n,n
CC(=O)c1ccc(N2CCN(c3ncnc4onc(-c5ccc(Cl)cc5)c34)CC2)cc1,n,n,n,n,x,x
CCOC(=O)CNC(=O)CSc1nc(-c2cccc(C)c2)ns1,n,n,11µM,n,n,n
OCCCNc1nc(-c2ccccc2)nc2c1oc1ccccc12,n,u,50µM,u,n,n
O=C(NNC(=O)C1CCCCC1)c1cnccn1,n,u,u,n,u,n
COc1ccc(N2CCN(C(CNC(=O)OCc3ccccc3)c3ccco3)CC2)cc1 (centres undefined),u,u,25µM,n,n,n
Cc1nn(S(=O)(=O)c2ccc(Br)cc2)c(C)c1S(=O)(=O)N1CCOCC1,x,x,39.8µM,x,n,x
Clc1ccc2c(c1)-c1c(cnc3cc(-c4ccccc4)nn13)CO2,n,u,n,n,x,x
Cc1nc2scc(-c3ccco3)c2c(=O)n1/N=C/N(C)C,u,u,n[12.7 µM],n,13µM,n
CC(C)c1ccc(/C=C/C(=O)Nc2nc3ccc([N+](=O)[O-])cc3s2)cc1,u,n,n[0.501 µM],n,n,n
Cc1cc(C(=O)OC(C)C(=O)Nc2nc(-c3ccccc3)cs2)c(C)o1 (centres undefined),n,n,n[12.7 µM],n,n,n
CCC(=O)Nc1ccccc1-c1nc2ccccc2n(CC(=O)c2ccc(Cl)cc2)c1=O,n,n,u,n,x,x
CC1(C)OC(C(O)(c2ccccc2)c2ccccc2)[C@@H](C(O)(c2ccccc2)c2ccccc2)O1 (some centres undefined),x,x,n,x,n,n
O=[N+]([O-])c1ccccc1CSc1ccccn1,n,n,50µM,n,n,n
C=C1CCN(C(C)C(=O)OCc2ccc(C)cc2)S(=O)(=O)c2ccccc21 (centres undefined),x,x,x,x,n,n
COc1cccc(NC(=O)CSc2nc(C)c(Cc3ccccc3)c(=O)[nH]2)c1,n,n,n,n,x,x
Cc1cc(OCCCn2ccnc2)ccc1C(C)C,n,n,10µM,n,n,n
COc1ccc(N2CCN(CCCNC(=O)c3sc4ncccc4c3-n3cccc3)CC2)cc1,n,n,15.8µM,n,x,x
Cc1ccc(-c2n[nH]c(=S)n2/N=C/C=C\c2ccccc2[N+](=O)[O-])cc1,u,n,u,u,n,n
Cc1ccc2c(c1)nnn2C1CCN(S(=O)(=O)c2ccc(C(=O)O)cc2)CC1,n,n,x,n,n,n
SMILES,Tau fibril ThT,Tau fibril FP,G9a inh,Tau fluor cs,Sfp inh,Coupling enz
OC(COC(c1ccccc1)c1ccccc1)CN1CCOCC1 (centres undefined),n,n,n,n,n,n
CCc1cccc(NC(=O)C2Cc3ccccc3N2C(=O)c2ccccc2)c1 (centres undefined),n,n,n,n,x,x
O=C(NNC(=S)Nc1ccccc1Cl)c1ccccc1,x,x,x,x,n,n
COc1ccc(OC)c(NC(=O)CSC2=C(C#N)C(c3ccco3)C3=C(CCCC3=O)N2)c1 (centres undefined),u,n,n[12.7 µM],n,n,n
NC(=O)[C@@H]1CCCNc2c(I)cc([N+](=O)[O-])cc2C(=O)N[C@@H](Cc2ccccc2)C(=O)N[C@@H](Cc2cnc[nH]2)C(=O)N1,n,n,8.9µM,n,n,n
O=C(NO)c1cc(OCC(F)(F)F)ccc1OCC(F)(F)F,n,n,79.4µM,n,n,n
N#CC(=C(/N)Sc1ccccc1N)/C(C#N)=C(/N)Sc1ccccc1N,35.5µM,x,x,25.1µM[quencher],u,n
O=C(NC1CCSC1=O)C1CC(=O)N(c2ccc(F)cc2)C1 (centres undefined),x,x,n,x,n,n
NNc1ccc2nncn2n1,n,n,50µM,n,u,n
Nc1nnc(SCC(=O)Nc2ccc(S(=O)(=O)N3CCOCC3)cc2)s1,n,n,u,n,n,n
COc1ccc(C)c2sc(N(CCCN(C)C)C(=O)c3ccc(S(=O)(=O)N(C)C)cc3)nc12,n,n,u,n,n,n
COc1ccc(/C(C)=N/Nc2ccccc2Cl)c(O)c1,u,n,1µM,u,u,n
COc1ccc(NC(=O)c2ccccc2SC)cc1,n,n,45µM,n,n,n
COC(=O)CSc1nc(C)cc(C)n1,n,n,n,n,n,n
CS(=O)(=O)N1CCC2(CCCN(C(=O)Nc3ccccc3)C2)CC1,x,x,n[12.7 µM],x,n,n
OC(COc1ccc(CNCCc2ccc(C(F)(F)F)cc2)cc1)CN1CCCCC1 (centres undefined),n,n,u,n,n,n
Cn1c2ccc(F)cc2c2nnc(SCCN3CCOCC3)nc21,x,x,50µM,x,u,n
Cc1[nH]n(-c2ccccc2)c(=O)c1/C=N/O,n,n,x,n,n,n
Cc1ccc(Nc2nnc(SCC(=O)Nc3cccc(S(=O)(=O)NC4=NCCCCC4)c3)s2)c(C)c1,n,n,40µM,n,n,n
COc1cc(OC)c(OC)cc1CN1CCN(Cc2ccco2)CC1,x,x,35µM,x,n,n
O=c1[nH]c(-c2ccccc2)c(-c2ccccc2)o1,x,x,44.7µM,x,n,n
O=C(O)c1cc(NN=C2c3ccccc3-c3ccccc32)ccc1Cl,x,x,45µM,x,n,n
O=C(CN1CCN(c2cnn(-c3ccccc3)c(=O)c2Cl)CC1)NC1CCS(=O)(=O)C1 (centres undefined),x,x,45µM,x,x,x
COC(=O)C(C)N1C(=O)S/C(=C\c2cc(C)n(-c3ccccn3)c2C)C1=O (centres undefined),n,n,56µM,n,n,n
Clc1ccc(/C=N/Nc2nn[nH]n2)cc1,n,n,10µM,n,n,n

# Screening results as filed in PubChem.
